Reference: PubChem BioAssay AID1479148 (National Center for Advancing Translational Sciences (NCATS), 2020)
Results filed as inconclusive are left out. Active and inactive are the calls of the source. The call rests on the fitted dose curve.

Assay: Confirmatory qHTS for inhibitors of SARS-S pseudo-typed particle cell entry
Conditions: SARS-S pseudotyped particle cell entry, reporter luminescence; series mostly up to 57.1 µM; activity change, negative = inhibition: at the top concentration
With `CN(C)CCC=C1c2ccccc2C(C)(C)c2ccccc21` the Potency was 10.8 µM (active). In the case of `CC[C@@]1(O)C(=O)OCc2c1cc1n(c2=O)Cc2c-1nc1ccccc1c2/C=N/OC(C)(C)C`, the Potency is reported as 0.0857 µM (active). For `Cc1cc(C(C#N)c2ccc(Cl)cc2)c(Cl)cc1NC(=O)c1cc(I)cc(I)c1O` (stereo not drawn), the Potency was 30.4 µM (active). In the case of `CCCCCCCCCCCC[n+]1ccc2ccccc2c1`, the Potency is reported as 3.83 µM (active). In the case of `CN1CCN(CCC=C2c3ccccc3Sc3ccc(S(=O)(=O)N(C)C)cc32)CC1`, the Potency is reported as 6.07 µM (active). In the case of `CC(C)(C)NCC(O)COc1ccccc1C1CCCC1` (stereo not drawn), the Potency is reported as 3.41 µM (active). With `Cc1c(N)nc(C(CC(N)=O)NCC(N)C(N)=O)nc1C(=O)NC(C(=O)NC(C)C(O)C(C)C(=O)NC(C(=O)NCCc1nc(-c2nc(C(=O)NCCCN[C@@H](C)c3ccccc3)cs2)cs1)C(C)O)C(O[C@@H]1O[C@@H](CO)[C@@H](O)[C@H](O)[C@@H]1O[C@H]1O[C@H](CO)[C@@H](O)[C@H](OC(N)=O)[C@@H]1O)c1cnc[nH]1` (stereo partly drawn) the Potency was 0.857 µM (active). With `C/C=C(/C)C(=O)O[C@H]1C(C)=CC23C(=O)C(C=C(CO)[C@@H](O)[C@]12O)[C@H]1[C@@H](C[C@H]3C)C1(C)C` (stereo partly drawn) the Potency was 0.0121 µM (active). With `CCCCCCOC(=O)NC(=N)c1ccc(NCc2nc3cc(C(=O)N(CCC(=O)OCC)c4ccccn4)ccc3n2C)cc1` the “activity change, negative = inhibition” value was -68.1% (inactive). With `O=c1c(C2CC(c3ccc(-c4ccc(Br)cc4)cc3)Cc3ccccc32)c(O)sc2ccccc12` (stereo not drawn) the Potency was 13.6 µM (active). With `COc1cc([C@@H]2c3cc4c(cc3C(O[C@@H]3O[C@@H]5CO[C@@H](c6cccs6)OC5[C@H](O)[C@H]3O)C3COC(=O)[C@@H]32)OCO4)cc(OC)c1O` (stereo partly drawn) the Potency was 1.08 µM (active). For `C=C1c2c(Cl)ccc(O)c2C(O)=C2C(=O)[C@@]3(O)C(O)=C(C(N)=O)C(=O)[C@@H](N(C)C)[C@@H]3[C@@H](O)[C@H]12`, the Potency was 15.2 µM (active). With `CCN1CCN(Cc2ccc(Nc3ncc(F)c(-c4cc(F)c5nc(C)n(C(C)C)c5c4)n3)nc2)CC1` the Potency was 0.961 µM (active). With `C=CC(=O)Nc1cc(Nc2nccc(-c3cn(C)c4ccccc34)n2)c(OC)cc1N(C)CCN(C)C` the Potency was 1.52 µM (active). In the case of `O=c1ccc2ccccc2o1`, the “activity change, negative = inhibition” value is reported as -29.6% (inactive). In the case of `Cc1cn([C@H]2C[C@H](N=[N+]=[N-])[C@@H](CO)O2)c(=O)[nH]c1=O`, the Potency is reported as 0.271 µM (active). In the case of `CC(C)(C)NC(=O)[C@H]1CC[C@H]2[C@@H]3CC[C@H]4NC(=O)C=C[C@]4(C)[C@H]3CC[C@]12C`, the “activity change, negative = inhibition” value is reported as -41.9% (inactive). With `CCc1c2c(nc3ccc(OC(=O)N4CCC(N5CCCCC5)CC4)cc13)-c1cc3c(c(=O)n1C2)COC(=O)[C@]3(O)CC` the “activity change, negative = inhibition” value was -64% (inactive). In the case of `CCn1cc(C(=O)O)c(=O)c2cc(F)c(N3CCNC(C)C3)c(F)c21` (stereo not drawn), the “activity change, negative = inhibition” value is reported as -1.43% (inactive). In the case of `CN(C)CC/C=C1\c2ccccc2Sc2ccc(Cl)cc21`, the Potency is reported as 21.5 µM (active). With `Cc1ccc(NC(=O)c2ccc(CN3CCN(C)CC3)cc2)cc1Nc1nccc(-c2cccnc2)n1` the Potency was 30.4 µM (active). With `O=C(O)c1cc(O)c2c(c1)[C@H]([C@H]1c3cc(C(=O)O)cc(O)c3C(=O)c3c(O[C@@H]4O[C@H](CO)[C@@H](O)[C@H](O)[C@H]4O)cccc31)c1cccc(O[C@@H]3O[C@H](CO)[C@@H](O)[C@H](O)[C@H]3O)c1C2=O` the “activity change, negative = inhibition” value was -58.3% [at 33 µM] (inactive). With `CO[C@@]12[C@H](COC(N)=O)C3=C(C(=O)C(C)=C(N)C3=O)N1C[C@@H]1N[C@@H]12` the Potency was 6.07 µM (active). In the case of `O=C1CCc2ccc(OCCCCN3CCN(c4cccc(Cl)c4Cl)CC3)cc2N1`, the Potency is reported as 19.2 µM (active). With `N/C(=N\N=C\c1ccc(Cl)cc1)N/N=C/c1ccc(Cl)cc1` the “activity change, negative = inhibition” value was -27% (inactive). For `COC(=O)C1=C(C)NC(C)=C(C(=O)OCC(C)C)C1c1ccccc1[N+](=O)[O-]` (stereo not drawn), the Potency was 19.2 µM (active). In the case of `CN1CCC(=C2c3ccccc3C=Cc3ccccc32)CC1`, the Potency is reported as 27.1 µM (active). For `CC(=O)Oc1ccccc1C(=O)Nc1ncc([N+](=O)[O-])s1`, the Potency was 12.1 µM (active). In the case of `CN1CCCCC1CCN1c2ccccc2Sc2ccc(S(C)=O)cc21` (stereo not drawn), the Potency is reported as 27.1 µM (active). For `O=C(Nc1ccc([N+](=O)[O-])cc1Cl)c1cc(Cl)ccc1O`, the Potency was 0.541 µM (active). In the case of `O=C1c2c(O)ccc(O)c2C(=O)c2c(NCCNCCO)ccc(NCCNCCO)c21`, the Potency is reported as 0.121 µM (active). With `COc1cc(N)c(Cl)cc1C(=O)NC1CCN(CCCOc2ccc(F)cc2)CC1OC` (stereo not drawn) the “activity change, negative = inhibition” value was -27% (inactive). For `C[C@@H]1CCO[C@H]2Cn3cc(C(=O)NCc4ccc(F)cc4F)c(=O)c(O)c3C(=O)N12`, the Potency was 0.0096 µM (active).
